Screens from PubChem BioAssay.
iPSC survival up: enhancers of single-cell hiPSC survival, primary screen, ATPlite luminescence | 100% = ROCK inhibitor wells, 0% = DMSO | survival enhancement, % at 20 µM | actives 0.044% (n = 360,000) | AID 602274, 2012; in the data active = survival enhancement above about 18%;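 note: cells exposed to compounds for 16 hours before the ATP read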
CRFR2-BP ag: agonists of CRF-BP/CRF-R2 complex, primary screen, cell-based, HEK293, calcium dye fluorescence, uHTS. CRF-binding protein / CRF receptor 2 complex (human). actives 0.46% (n = 350,000). activation, % at 13.2 µM. calcium dye fluorescence (FLIPR); percent of saturating CRF peptide response;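 active = activation of at least 50%, plus an integration ratio under a set limit after plate pattern correction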;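 note: plate controls were neutral control wells without compound for no effect and CRF at EC100 for full effect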
SKN-1 block: suppressors of acrylamide-induced Pgst-4::GFP reporter in worms, primary screen, SKN-1 inhibitor project, whole organism, uHTS, GFP/RFP fluorescence ratio, strain VP596 | C. elegans VP596 Pgst-4::GFP/RFP ratio, 24 h | inhibition, % at 21.8 µM | actives 0.49% (n = 360,000);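 active = interference check ratio from 0.5 to 1.5 plus GFP to RFP signal ratio inhibition reaching or exceeding a fixed threshold, cut at about 30% in these data, passing the limit was not always enough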
CRFBP-R2 block: antagonists of CRF-BP/CRF-R2 complex, primary screen, cell-based, HEK293, calcium dye fluorescence, uHTS; actives 0.59% (n = 350,000); CRF-induced calcium fluorescence; inhibition, % at 11.8 µM;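 active = inhibition of the ligand-induced calcium signal above about 50% at the single tested concentration, limit read from the data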
H9c2 TAG inh: inhibitors of triacylglycerol accumulation, primary screen, cell-based, uHTS, fluorescence, H9c2; H9c2 cells, Nile Red lipid (TAG) fluorescence; cells loaded with 200 µM oleic acid; actives 0.66% (n = 230,000); inhibition, % at 12.5 µM;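 active = pattern-corrected inhibition of lipid staining of at least 50% with the nuclear-stain viability signal not falling by more than 50%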;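 note: 0% = DMSO wells and 100% = triacsin C control wells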
H9c2 protect: cardioprotection against H2O2-induced cell death, primary screen, uHTS, H9c2 cells, ATPLite luminescence; H9c2 cardiomyocytes, H2O2 injury protection, 2 h; protection from H2O2 cell death, % at 20 µM; actives 0.63% (n = 360,000); AID 588492, 2011;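 active = compounds giving at least 50% protection of heart cells from peroxide-induced death in the single-dose screen, raw or plate-pattern-corrected value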;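 note: 0% = DMSO wells with peroxide and 100% = DMSO wells without peroxide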
Active calls of the source: *; / = no result shown. The list is not random: actives were taken first. Their share in the collection is about 2.5%.

SMILES	iPSC survival up	CRFR2-BP ag	SKN-1 block	CRFBP-R2 block	H9c2 TAG inh	H9c2 protect
COc1ccc(-n2c(C)nc3cc(C(=O)NCc4ccco4)ccc32)cc1	-3	2	41*	1	/	-6
O=C(CCc1nc2ccccc2c(=O)[nH]1)NCc1ccccn1	0	11	14	13	12	44
COCCNc1nc(N)c([N+](=O)[O-])c(NCc2ccccc2)n1	1	0	11	-13	/	3
CC(OC(=O)c1ccc(S(C)(=O)=O)c([N+](=O)[O-])c1)C(=O)NC1C2CC3CC(C2)CC1C3 (stereo not drawn)	24*	/	-14	/	65*	-44
C=C1c2cccc(C(F)(F)F)c2O[C@H](C(=O)OCC)[C@H]1OC	-2	-8	8	4	3	-1
Cc1cccc(C)c1NC(=O)COC(=O)c1ccccc1[N+](=O)[O-]	1	-1	-5	-7	/	-3
O=C1C=C(O)c2[nH]c(=O)ccc2C1=O	6	0	17	-29	-17	3
COc1ccccc1N1CCN(C2CCCN(C(=O)c3cc(C4CC4)on3)C2)CC1 (stereo not drawn)	0	-3	1	51*	/	-3
O=C(O)c1ccc(C2SCC(=O)N2Cc2ccccc2)cc1 (stereo not drawn)	1	1	8	-5	/	-5
N#C/C(=C/c1ccccc1)C(=O)NCc1ccccc1	1	-2	-9	-31	-15	26
CCCCn1nnnc1C(c1cc2ccccc2o1)N1CCN(c2cc(C)nc3ccccc23)CC1 (stereo not drawn)	-1	/	0	/	/	/
O=C(COc1cccc(Cl)c1)Nc1ccc(N2CCOCC2)cc1	0	7	-1	80*	-5	-11
COc1ccc(-[n+]2c(C)cc(/C=C3\Sc4ccccc4N3C)cc2C)cc1	-1	/	-7	/	-112	-28
N#CNC(=Nc1cccc(F)c1)SCc1ccccc1	-2	36	9	64*	/	-16
CCN1CCc2nc3sc(C(=O)N4CCc5ccccc5C4)c(N)c3cc2C1	0	0	11	-3	/	16
Cc1cc2nc3c(=O)[nH]c(=O)[nH]c3nc2c([N+](=O)[O-])c1N	2	60*	27	-23	2	-5
CCN(CC)CCOC(=O)/C=C/c1ccccc1	0	-2	-1	6	1	-4
C[C@@H]1CN([C@@H](C)CO)C(=O)c2cc(Br)cnc2O[C@H]1CN(C)C(=O)C1CC1	20*	1	-7	0	1	-7
c1ccc(OCc2cc(-c3ccccc3)no2)cc1	-1	-2	45*	-9	3	-11
O=C(CN1C(=O)NC2(CCCC2)C1=O)Nc1cc(S(=O)(=O)N2CCOCC2)ccc1OCC(F)(F)F	0	0	40*	-1	11	1
COC(=O)c1cccc(Nc2ncnc3ccc(C)cc23)c1	1	-1	3	-10	/	9
CCOC(=O)Nc1cc2c(cc1[N+](=O)[O-])-c1ccccc1C2=O	-3	0	19	5	-9	-5
COc1ccccc1N1CCN(C(=O)c2ccc(Cl)c(S(=O)(=O)N3CCOCC3)c2)CC1	0	-1	4	-10	-3	11
COc1ccc(C(C)=O)cc1CSc1nncn1C	0	-1	1	-10	13	-2
CCCCNC(=O)CCc1nc2cccnc2n1Cc1ccccc1	0	-4	20	8	/	6
SMILES	iPSC survival up	CRFR2-BP ag	SKN-1 block	CRFBP-R2 block	H9c2 TAG inh	H9c2 protect
CC(C)N1CC(C(=O)Nc2cccc([N+](=O)[O-])c2)CC1=O (stereo not drawn)	0	-1	3	10	/	1
O=C(NCC(=O)N(Cc1cccs1)C(C(=O)NC1CCCCC1)c1ccncc1)c1ccco1 (stereo not drawn)	-1	0	42*	-4	-5	3
Cc1ccc2nc(NC(=O)c3ccccn3)sc2c1	-2	0	11	11	25	-25
COC(=O)CN1C(=O)Nc2ccc(Br)cc2C1c1ccccc1 (stereo not drawn)	1	1	-13	-20	-25	-7
COC(=O)[C@]12CCCCC=C1N(Cc1ccccc1)C(=O)[C@H](CC(=O)NCCc1ccccc1OC)C2	-1	/	-5	/	/	/
Cc1c(C(=O)/C=C/c2cccs2)oc2ccc(F)cc12	-2	1	52*	-10	-37	-14
O=c1c(O)c(-c2cccs2)oc2ccc(Cl)cc12	0	267*	5	-254	/	74*
Cn1c(=O)c2cc(NC(=O)NCc3ccccc3)ccc2n1Cc1ccc(Cl)cc1	-2	/	8	/	-5	-4
Cc1ccc2occ(C(c3nnnn3C3CCCC3)N3CCN(C(=O)c4ccco4)CC3)c(=O)c2c1 (stereo not drawn)	-3	33	-3	-54	/	52*
CC1CCN(S(=O)(=O)c2ccc3c(c2)C(=NO)c2cc(S(=O)(=O)N4CCC(C)CC4)ccc2-3)CC1	-3	4	-23	3	84*	-29
CC1=NN(c2ccccc2)C(=O)C1N=Nc1ccc(N)cc1 (stereo not drawn)	-4	-1	41*	21	30	19
COc1cccc(C(c2sc3ncnn3c2O)N2CC(C)OC(C)C2)c1 (stereo not drawn)	-2	0	35*	12	-5	6
O=C1CSC(c2nn(-c3ccccc3)cc2-c2cc3ccccc3oc2=O)N1Cc1ccco1 (stereo not drawn)	-1	4	-8	84*	/	20
CSCCC(NC(=O)c1cccc(C)c1)C(=O)NNC(=O)c1cccs1 (stereo not drawn)	0	0	-6	66*	0	6
CCOc1ccc2nc(NC(=O)Cc3cccs3)sc2c1	2	-1	-11	4	64*	-15
COc1cc2sc3cc(NCc4ccc(C)o4)ccc3c(=O)c2cc1OC	3	-3	37*	-11	4	15
CC(=O)Nc1nc(C)c(-c2csc(Nc3cccc([N+](=O)[O-])c3)n2)s1	0	-2	-10	4	/	44
